{
  "source": "paper PMC8384837",
  "about": "“Expanding the binding specificity for RNA recognition by a PUF domain”",
  "assay_in_all_cases": "yeast three-hybrid, YBZ-1, SC-Leu-His + 0.5 mM 3-AT, 4 days",
  "settings_in_all_cases": "tags: N-Gal4 AD-HA kept; label: inside an RPR1-promoter hybrid RNA with tandem MS2 sites; ssRNA",
  "key": {"[1]": {"target": "PUM1 PUF domain R5-PRK (Homo sapiens, UniProt Q14671 828-1176, C1007P;Q1011K)", "sequence (Q14671 828-1176 C1007P/Q1011K)": "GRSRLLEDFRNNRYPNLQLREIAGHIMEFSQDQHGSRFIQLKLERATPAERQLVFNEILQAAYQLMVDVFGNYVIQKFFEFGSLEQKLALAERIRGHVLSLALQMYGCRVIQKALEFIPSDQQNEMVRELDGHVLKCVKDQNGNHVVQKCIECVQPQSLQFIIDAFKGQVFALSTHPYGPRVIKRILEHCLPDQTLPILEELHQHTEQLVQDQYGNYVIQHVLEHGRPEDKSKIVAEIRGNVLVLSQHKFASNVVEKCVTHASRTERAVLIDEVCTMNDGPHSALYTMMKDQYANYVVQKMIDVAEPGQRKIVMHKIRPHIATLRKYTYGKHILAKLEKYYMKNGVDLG", "summary_of_the_method": "(§1)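 Matching RNA elements and Pumilio-1 PUF domain libraries, randomized at the three base-contacting residues of every repeat, were co-expressed from a centromeric plasmid in strain YBZ-1 (LexA–MS2 coat fusion, HIS3 reporter). The repeat regions were PCR-amplified and Illumina-sequenced from cells grown four days on SC-Leu (input) or SC-Leu-His + 0.5 mM 3-AT (selection). The interaction score is the log change in variant frequency from input to selection. It is computed in log2, with a pseudocount of 1 for absent variants.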"}, "[2]": {"target": "PUM1 PUF domain R7-DYV (Homo sapiens, UniProt Q14671 828-1176, S1079D;N1080Y;E1083V)", "summary_of_the_method": "as §1"}, "[3]": {"target": "PUM1 PUF domain R1-WKR (Homo sapiens, UniProt Q14671 828-1176, S863W;R864K;Q867R)", "summary_of_the_method": "as §1"}, "[4]": {"target": "PUM1 PUF domain R3-LYR (Homo sapiens, UniProt Q14671 828-1176, C935L;R936Y;Q939R)", "summary_of_the_method": "as §1"}, "[5]": {"target": "PUM1 PUF domain R5-KMV (Homo sapiens, UniProt Q14671 828-1176, C1007K;R1008M;Q1011V)", "summary_of_the_method": "as §1"}, "[6]": {"target": "PUM1 PUF domain R8-KRV (Homo sapiens, UniProt Q14671 828-1176, N1122K;Y1123R;Q1126V)", "summary_of_the_method": "as §1"}, "[7]": {"target": "PUM1 PUF domain R8-RYC (Homo sapiens, UniProt Q14671 828-1176, N1122R;Q1126C)", "summary_of_the_method": "as §1"}, "[8]": {"target": "PUM1 PUF domain R8-LYI (Homo sapiens, UniProt Q14671 828-1176, N1122L;Q1126I)", "summary_of_the_method": "as §1"}, "[9]": {"target": "PUM1 PUF domain R3-VWD (Homo sapiens, UniProt Q14671 828-1176, C935V;R936W;Q939D)", "summary_of_the_method": "as §1"}, "[10]": {"target": "PUM1 PUF domain R8-RFK (Homo sapiens, UniProt Q14671 828-1176, N1122R;Y1123F;Q1126K)", "summary_of_the_method": "as §1"}},
  "data": [
    {"sequence": "GGCUAGAACUAGUGGAUCCCCCGGCGCCCGGCGGCUCGAGCCCGGGUAAGUGUGAAUAGUCUGCAUGCCGCCGGGCGCCAUGCCUGCAGGUCGACUCUAGAAAACAUG", "values": [
      {"measurement": "binding signal", "setting": "[1]", "value": "3.87 log2 enrichment (interaction score)"}
    ]},
    {"sequence": "GGCUAGAACUAGUGGAUCCCCCGGCGCCCGGCGGCUCGAGCCCGGGUAAGUUUAAAUAGUCUGCAUGCCGCCGGGCGCCAUGCCUGCAGGUCGACUCUAGAAAACAUG", "values": [
      {"measurement": "binding signal", "setting": "[2]", "value": "6 log2 enrichment (interaction score)"}
    ]},
    {"sequence": "GGCUAGAACUAGUGGAUCCCCCGGCGCCCGGCGGCUCGAGCCCGGGUAAGUGUAAAUCGUCUGCAUGCCGCCGGGCGCCAUGCCUGCAGGUCGACUCUAGAAAACAUG", "values": [
      {"measurement": "binding signal", "setting": "[3]", "value": "1.59 log2 enrichment (interaction score)"}
    ]},
    {"sequence": "GGCUAGAACUAGUGGAUCCCCCGGCGCCCGGCGGCUCGAGCCCGGGUAAGUGUAAUUAGUCUGCAUGCCGCCGGGCGCCAUGCCUGCAGGUCGACUCUAGAAAACAUG", "values": [
      {"measurement": "binding signal", "setting": "[4]", "value": "4.25 log2 enrichment (interaction score)"}
    ]},
    {"sequence": "GGCUAGAACUAGUGGAUCCCCCGGCGCCCGGCGGCUCGAGCCCGGGUAAGUGUCAAUAGUCUGCAUGCCGCCGGGCGCCAUGCCUGCAGGUCGACUCUAGAAAACAUG", "values": [
      {"measurement": "binding signal", "setting": "[5]", "value": "3.71 log2 enrichment (interaction score)"},
      {"measurement": "binding signal", "setting": "[1]", "value": "2.13 log2 enrichment (interaction score)"}
    ]},
    {"sequence": "GGCUAGAACUAGUGGAUCCCCCGGCGCCCGGCGGCUCGAGCCCGGGUAAGUGUUAAUAGUCUGCAUGCCGCCGGGCGCCAUGCCUGCAGGUCGACUCUAGAAAACAUG", "values": [
      {"measurement": "binding signal", "setting": "[1]", "value": "4.06 log2 enrichment (interaction score)"}
    ]},
    {"sequence": "GGCUAGAACUAGUGGAUCCCCCGGCGCCCGGCGGCUCGAGCCCGGGUAAGCGUAAAUAGUCUGCAUGCCGCCGGGCGCCAUGCCUGCAGGUCGACUCUAGAAAACAUG", "values": [
      {"measurement": "binding signal", "setting": "[6]", "value": "3.19 log2 enrichment (interaction score)"},
      {"measurement": "binding signal", "setting": "[7]", "value": "5.8 log2 enrichment (interaction score)"},
      {"measurement": "binding signal", "setting": "[8]", "value": "2.78 log2 enrichment (interaction score)"}
    ]},
    {"sequence": "GGCUAGAACUAGUGGAUCCCCCGGCGCCCGGCGGCUCGAGCCCGGGUAAGUGUAAAUUGUCUGCAUGCCGCCGGGCGCCAUGCCUGCAGGUCGACUCUAGAAAACAUG", "values": [
      {"measurement": "binding signal", "setting": "[3]", "value": "3.54 log2 enrichment (interaction score)"}
    ]},
    {"sequence": "GGCUAGAACUAGUGGAUCCCCCGGCGCCCGGCGGCUCGAGCCCGGGUAAGUGUAAGUAGUCUGCAUGCCGCCGGGCGCCAUGCCUGCAGGUCGACUCUAGAAAACAUG", "values": [
      {"measurement": "binding signal", "setting": "[4]", "value": "5.31 log2 enrichment (interaction score)"},
      {"measurement": "binding signal", "setting": "[9]", "value": "1.13 log2 enrichment (interaction score)"}
    ]},
    {"sequence": "GGCUAGAACUAGUGGAUCCCCCGGCGCCCGGCGGCUCGAGCCCGGGUAAGUGUAAAUAGUCUGCAUGCCGCCGGGCGCCAUGCCUGCAGGUCGACUCUAGAAAACAUG", "values": [
      {"measurement": "binding signal", "setting": "[4]", "value": "4.29 log2 enrichment (interaction score)"},
      {"measurement": "binding signal", "setting": "[6]", "value": "2.09 log2 enrichment (interaction score)"},
      {"measurement": "binding signal", "setting": "[10]", "value": "6.27 log2 enrichment (interaction score)"},
      {"measurement": "binding signal", "setting": "[7]", "value": "5.15 log2 enrichment (interaction score)"},
      {"measurement": "binding signal", "setting": "[8]", "value": "1.1 log2 enrichment (interaction score)"},
      {"measurement": "binding signal", "setting": "[1]", "value": "2.27 log2 enrichment (interaction score)"},
      {"measurement": "binding signal", "setting": "[9]", "value": "5.84 log2 enrichment (interaction score)"}
    ]}
  ]
}
